Bioassay records: PubChem, National Center for Advancing Translational Sciences (NCATS)
This is a sample that favours compounds with a hit; in the whole collection about 3.8% have one here.
Nrf2 inh: Nrf2 qHTS screen for inhibitors; Potency, µM (series often up to 46 µM), inactives show at the highest dose activity change, negative = inhibition, usual class: inhibitors; 360,000 tested, 2.1% active; A549 ARE-Fluc reporter, luciferase luminescence, 18-24 h; further: on the % scale 0 is the no-effect control and ±100 the full control effect; nearly all actives have a fitted effect of over 60% in size
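Quantitative HTS in A549 cells stably bearing an antioxidant response element-firefly luciferase construct. Inhibition of Nrf2-driven transcription was scored by luminescence after 18-24 h of compound exposure at 37 °C.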
ATXN viability: Viability Counterscreen for Primary qHTS for Inhibitors of ATXN expression; S2 cells (HEK-293 line with an ATXN2-luciferase reporter) viability, CellTiter-Fluor protease fluorescence, 24 h; Potency, µM (titrated, usually from 56.7 µM), usual class: cytotoxic; 400,000 tested, 0.49% active; AID 651635, 2014; further: nearly all actives have a fitted effect of over 40% in size
A549 viability: Nrf2 qHTS screen for inhibitors: counterscreen for cytotoxicity | Potency, µM (titrated, usually from 46 µM), for the others: top-dose activity change, negative = cytotoxicity, hits mostly inhibitors | A549 ARE-Fluc cells, CellTiter-Fluor viability, 18-24 h | 390,000 tested, 0.16% active; further: on the % scale 0 is the no-effect control and ±100 the full control effect
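A549 ARE_Fluc cells in 5% FBS OPTI-MEM were exposed to compounds in concentration-response for 18-24 h at 37 deg C. Viability was read by CellTiter-Fluor fluorescence (Ex 405/Em 525) after 30 min, before the luciferase read.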
HepG2 viability: qHTS for Inhibitors of TGF-b: Cytotox Counterscreen; HepG2 CAGA-GFP viability, ATP luminescence, 18 h; 410,000 tested, 0.76% active; Potency, µM (top dose mostly 46.1 µM), for the others: at the top dose activity change, negative = cytotoxicity, hits mostly cytotoxic; AID 588856, 2011
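CellTiter-Glo luminescence gave cytotoxicity after 18 hours at 37 degrees C. The cells were HepG2 CAGA-GFP in 1% FBS DMEM, stimulated with 500 pg/mL TGF-beta after compound addition. %Activity was normalised to no-cell wells (complete cell-killing) and DMSO (no toxicity), and curves were fitted and classified.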
ATXN2 expr inh: Primary qHTS for Inhibitors of ATXN expression. HEK-293 ATXN2-luciferase reporter, luminescence, 24 h. Potency, µM (highest dose often 57 µM), without a hit: at the top dose activity change, negative = inhibition, most hits filed as inhibitors. 360,000 tested, 0.72% active. AID 1745845, 2022; further: on the % scale 0 is the no-effect control and ±100 the full control effect; nearly all actives have a fitted effect of over 55% in size
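ATXN2-luciferase reporter cells (luciferase flanked by upstream and downstream ATXN2 gene portions) were treated 24 h at 37 °C with compounds at up to 57 uM. SteadyGlo luminescence gave expression; GF-AFC fluorescence gave viability.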
TGFb SMAD3 inh: qHTS for Inhibitors of TGF-b | HepG2 CAGA-GFP TGF-b/SMAD3 reporter, GFP fluorescence, 18 h; TGF-beta stimulated, 500 pg/mL final | Potency, µM (titrated, usually from 46.1 µM), for the others: at the highest dose activity, negative = inhibition, hits mostly inhibitors | 410,000 tested, 1.2% active | AID 588855, 2011; further: on the % scale 0 is the no-effect control and ±100 the full control effect; nearly all actives have a fitted effect of over 65% in size
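Inhibition was scored as loss of TGF-beta-induced (500 pg/mL final, 18 hours, 37 degrees C) GFP in HEPG2 cells carrying a CAGA-GFP reporter, in DMEM with 1% FBS. Well GFP was summed per cell; Activity was normalised to unstimulated and stimulated DMSO wells, then concentration-response fitting.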
* marks the source's active call; other numbers are inactive results; i = inactive; ? = inconclusive; nt = not tested or not shown; ! = a repeat was not active; [ ] = remark or other dose. The call rests on the fitted dose curve; in most records, active means well fitted curve in the direction sought with a large enough effect; inconclusive means small, poorly fitted or top-dose-only effect, or another doubt; inactive means no such curve, though single readings can be large; an effect the other way counts as inactive or inconclusive. Potency means the concentration at half of the fitted maximal effect.

SMILES	Nrf2 inh	ATXN viability	A549 viability	HepG2 viability	ATXN2 expr inh	TGFb SMAD3 inh
Cc1cccc(-n2c(=O)c3c(c4cc(C)ccc4n3C)n(Cc3ccccc3F)c2=O)c1	?	i	9.5%	-2.3%	12.1%	13.7%
O=C(COc1ccc2cc(-c3ccccc3)c(=O)oc2c1)NCC1CCC(C(=O)O)CC1 (stereo unspecified)	-11.8%	i	2.3%	0.5%	1.6%	?
COc1cc2c(cc1NC(=O)c1cccc([N+](=O)[O-])c1)oc1ccccc12	16.4µM*	?	18.4µM*	-24.0%	?	-2.3%
CC(C)c1ccc(NC(=O)CN2C=NS(=O)(=O)c3ccccc32)cc1	nt	i	5.1%	-1.8%	-3.1%	-18.4%
CCCOC(=O)C1C2C=C[C@]3(CN(CCc4ccccc4)C(=O)[C@H]13)O2 (stereo partly specified)	2.0%	i	-8.0%	-3.1%	7.7%	4.5%
CCN1CCN(Cc2ccc(NC(=O)c3ccc(C)c(NC(=O)c4ccc5n[nH]nc5c4)c3)cc2C(F)(F)F)CC1	-13.5%	i	17.9%	-25.7%	-4.7%	?
CC1=C(C(=O)N(C)C)CC(CC(=O)NCc2cccc3ccccc23)C(=O)N1Cc1ccc(C(C)(C)C)cc1 (stereo unspecified)	nt	?	nt	-29.3%	?	?
CCC(=O)N1N=C(c2ccc(NS(=O)(=O)c3ccc(C)cc3)cc2)CC1c1ccco1 (stereo unspecified)	18.4µM*	?	-19.1%	-16.4%	?	?
Cc1cc(N/N=C/c2ccc(O)cc2)c2cccc(C)c2n1	-11.1%	?	-22.9%	17.8µM*	nt	?
Cc1cc(C)cc(-n2ccnc(NCc3ccc(F)cc3)c2=O)c1	?	i	0.3%	-3.1%	-13.0%	-10.8%
C/C(=N\NC(=O)c1ccccn1)c1ccc(Cl)cc1	9.9%	i	0.1%	-1.5%	-5.6%	-2.1%
O=CNc1c(Cl)cc2c(c1Cl)Cc1cc([N+](=O)[O-])ccc1-2	-29.4%	i	-10.0%	-31.8%	-5.6%	3.16µM*
CC1CN(S(=O)(=O)c2cc(C(=O)N(CCc3ccccc3)Cc3ccccc3)ccc2Cl)CC(C)O1 (stereo unspecified)	7.31µM*	i	-12.1%	-16.1%	-14.4%	-21.0%
O=C1C(=C(I)I)c2ccccc2-c2ccccc21	-5.5%	nt	-17.0%	11.2µM*	?	6.31µM*
CCNC(=O)N(CC)C[C@H]1N[C@@](Cc2ccccc2)(C(=O)OC)[C@H]2C(=O)N(Cc3ccccc3)C(=O)[C@@H]12	2.2%	i	-11.1%	1.2%	1.2%	33.1%
O=S1(=O)C2CC3C=CC2(O3)C(O)C(Cc2ccccc2)N1Cc1cccc(C(F)(F)F)c1 (stereo unspecified)	0.4%	nt	-4.9%	-32.8%	nt	?
CCCc1cnc(Nc2nc(C(N)Cc3ccc(C(F)(F)F)cc3)cs2)nc1 (stereo unspecified)	nt	nt	nt	11.2µM*	-15.8%	?
Cn1c(=O)c2c(nc(NCCc3ccccc3)n2CC(=O)NCCc2ccccc2)n(C)c1=O	-1.8%	?	0.4%	-3.5%	-5.3%	-0.2%
CCn1c(COc2ccccc2C)nnc1SCC(=O)N1CCN(c2ccccc2)CC1	?	?	-2.4%	-19.6%	14.1µM*	?
CCOc1ccccc1CNC(=O)c1ccc(Cn2c(SCc3ccccc3)nc3cccnc32)cc1	20.6µM*	nt	-15.7%	-17.7%	nt	?
NS(=O)(=O)c1ccc(N2N=C(c3ccc(Br)cc3)CC2c2ccc(F)cc2)cc1 (stereo unspecified)	18.4µM*	nt	?	20µM*	?	?
CCOc1ccc2[nH]c3c(NCCc4ccc(OC)c(OC)c4)ncnc3c2c1	-19.4%	?	-0.4%	-59.8%	17.8µM*	-11.5%
CCOc1cc(CNC2CCCC2)cc(Cl)c1OCc1ccc(F)cc1	6.9%	28.2µM*	-19.5%	11.2µM*	22.4µM*	?
COC(=O)c1ccc(C(=O)NC2CCSc3ccccc32)cc1 (stereo unspecified)	10.8%	i	5.1%	-39.6%	-0.2%	-2.1%
COc1ccccc1N1CCN(C(=O)c2ccc3c(=O)n(Cc4ccc5c(c4)OCO5)c(=O)[nH]c3c2)CC1	14.6µM*	i	-8.9%	-15.8%	-26.9%	?
SMILES	Nrf2 inh	ATXN viability	A549 viability	HepG2 viability	ATXN2 expr inh	TGFb SMAD3 inh
Cc1noc(C)c1COc1ccccc1C(=O)NCCc1ccc(F)cc1	-8.1%	i	-3.1%	-2.9%	-7.4%	-8.9%
COc1ccc(CCNC(=O)c2ccc3c(c2)CCN3S(C)(=O)=O)cc1	-16.8%	i	3.2%	-13.5%	-5.2%	-18.7%
CCc1ccc(C2CC(=O)c3c([nH]c(C(=O)OC4CCC(C)CC4)c3C)C2)cc1 (stereo unspecified)	10.1%	i	4.0%	4.8%	-3.4%	13.8%
COc1ccc(C(=O)NC(C)c2ccccc2)cc1Br (stereo unspecified)	-15.6%	i	3.1%	-5.0%	-1.8%	-8.0%
CCC(=O)O[C@H]1[C@H](O[C@@H]2[C@@H](C)[C@H](O[C@H]3C[C@@](C)(OC)[C@@H](O)[C@H](C)O3)[C@@H](C)C(=O)O[C@H](CC)[C@@](C)(O)[C@H](O)[C@@H](C)C(=O)[C@H](C)C[C@@]2(C)O)O[C@H](C)C[C@@H]1N(C)C	nt	15.8µM*!	nt	nt	6.4%	nt
CC(C)(CNC(=O)CNC(=O)c1ccc(Cl)cc1Cl)N1CCOCC1	4.3%	i	-2.8%	4.2%	-2.9%	0.0%
COC(=O)C1=C(C(=O)OC)[C@@H]2N(Cc3ccccc3)c3ccccc3[C@@]23C[C@@H](C(=O)OC)N(C(=O)c2ccc(Br)cc2)C3=N1	16.4µM*	?	-24.3%	-9.9%	?	10µM*
CCc1nc2ccc(C(=O)N3CCN(c4ccccc4)CC3)cn2c1N(C)CCC(C)C	nt	i	nt	-89.4%	-0.9%	12.6µM*
CCc1nnc2sc(-c3ccc(NC(=O)c4ccco4)cc3)nn12	-24.5%	nt	-21.5%	-42.5%	nt	-3.3%
N#CCSc1nnc(COc2cccc3ccccc23)n1-c1ccccc1	?	?	-14.5%	-32.0%	?	?
CCc1ccc(S(=O)(=O)c2cn(C)c3cc(N4CCC(C)CC4)c(F)cc3c2=O)cc1	21.5%	nt	-9.5%	-1.5%	nt	-10.4%
Cc1noc(/C=C/c2cccnc2)c1[N+](=O)[O-]	18.4µM*	?	?	-74.6%	?	?
CC1(C)CC(N2CCN(Cc3ccccc3)CC2)=CC(=[N+]2CCCCC2)C1	18.4µM*	i	-18.9%	-40.5%	?	?
CCC(NC(=O)c1cc(COc2ccc(F)cc2Cl)on1)c1ccncc1 (stereo unspecified)	16.4µM*	i	?	-31.3%	?	-25.1%
C/C(=N\NC(=O)C1COc2ccccc2O1)c1ccc(C)o1 (stereo unspecified)	-24.2%	i	-9.0%	-22.5%	-12.2%	9.4%
CCSc1nnc(SCC(=O)c2c(N)n(C)c(=O)n(C)c2=O)s1	20.6µM*	?	-1.2%	-1.7%	-25.6%	14.2%
CC(=O)c1cccc(Nc2nc(-c3sc(C)nc3C)cs2)c1	23.1µM*	i	-16.0%	-21.6%	0.0%	15.8%
